Values joined by “and” are separate entries in the source; they are usually repeats but may differ in a detail not shown here. Equal values may be shown once. Results filed as inconclusive are left out. Where a call stands in place of a potency, no number is given. More than one record can exist for a structure, and the calls need not agree. Active and inactive are the calls of the source. Unless noted, calls come from the whole dose curve; as a rule, active = well fitted curve in the direction sought with a large enough effect; inconclusive = small, poorly fitted or top-dose-only effect, or another doubt; inactive = no such curve, though single readings can be large; an effect the other way counts as inactive or inconclusive.
Experiments:
[1] = molecular target: Single-stranded DNA cytosine deaminase (Homo sapiens) (UniProt Q9GZX7); test: Validation qHTS assay for inhibitors of Activation Induced Cytidine Deaminase (AID): AID signal (AID 1347429); note: potency is the fitted concentration of half-maximal effect
Outline: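 FRET deamination assay: 1 uM AID (4/3x stock) with UDG, compound up to 114 uM, then 250 nM DJC20/DJC23 substrate (4x stock) for 4 hr at room temperature. NaOH added, 30 min; fluorescence read 540/590 nm.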

[2] = Primary qHTS for inhibitors of La Crosse Virus (LACV) - induced cell death in SH-SY5Y cells (AID 1508616);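 note: top concentration of the series differs between compounds; higher means more rescue of cells from virus-induced death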
Outline: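 SH-SY5Y cells (6000/well) plated 24 h, then given compounds by pin transfer and LACV at 0.01 MOI for 6 days at 37C. Viability measured by ATPLite luminescence, normalized to infected DMSO and uninfected DMSO.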

[3] = molecular target: Calcium and integrin-binding protein 1 (Homo sapiens) (UniProt Q99828); test: Validation qHTS for Identification of Calcium Integrin Binding protein 1 (CIB1) Competitor (AID 1508618); note: potency is the fitted concentration of half-maximal effect
Outline: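 CIB1-GST (1 uM final) incubated 15 min at room temperature with compounds (up to 114 uM), then FITC-labelled alphaIIb peptide (100 nM) added. FP read (Ex 480/Em 540) after 15 min, pH 7.4 buffer containing 5 mM CaCl2.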

[4] = molecular target: Calcium and integrin-binding protein 1 (Homo sapiens) (UniProt Q99828); test: Primary qHTS for Identification of Calcium Integrin Binding Protein 1 (CIB1) Competitor (AID 1508620); note: potency is the fitted concentration of half-maximal effect
Outline: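 Fluorescence polarization competition: CIB1-GST (1 uM final) preincubated with compound 15 min at room temperature, then FITC-labeled alphaIIb peptide (100 nM final) added for another 15 min. Polarization read at Ex 480/Em 540.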

[5] = Primary qHTS for small molecule stabilizers of the endoplasmic reticulum resident proteome: Secreted ER Calcium Modulated Protein (SERCaMP) assay (AID 1508630); note: potency is the fitted concentration of half-maximal effect
Outline: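 GLuc-SERCaMP-expressing SH-SY5Y cells, pretreated 16 h with compound, are challenged with thapsigargin to empty ER calcium stores; after 4 h, coelenterazine is added directly to the medium and luminescence is imaged.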

[6] = A High-Content qHTS Against Drug Library for the Identification of Small Molecules that Inhibit DYT1 Early Onset Primary Dystonia-Associated Cell Pathology (AID 1645839; calls by dose curve; note: series mostly up to about 46 µM)
Outline: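 Readout: %pathology, the punctate EGFP-TorsinA distribution from imaging, as the primary channel and cell count as the toxicity counterscreen. HEK293 Flp-In cells expressing delE TorsinA were induced with tetracycline and treated with compound for 48 h.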

[7] = molecular target: Cytochrome P450 2C9 (Homo sapiens) (UniProt P11712); test: Cytochrome P450 family 2 subfamily C member 9 (CYP2C9) small molecule antagonists: luciferase biochemical (cell-free) qHTS assay (AID 1645842; active = well fitted curve in the direction sought with a large enough effect in the repeat runs; an effect the other way counts as inactive or inconclusive; note: nearly all actives have a fitted effect of over 55% in size; note: potency is the fitted concentration of half-maximal effect)
Outline: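 Luminescence, after 20 min with luciferin detection reagent, reflected CYP2C9 turnover during a 1 h NADPH-driven reaction at 37C. Enzyme-substrate mix contained 0.4% bovine serum albumin and was preincubated with compound 10 min at room temperature.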

[8] = molecular target: Papain (Carica papaya) (UniProt P00784); test: Primary qHTS assay for inhibitors of the protease papain (AID 1645873);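 note: papain turnover of Z-FR-AMC read as the AMC fluorescence gain over 10 min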; note: potency is the fitted concentration of half-maximal effect
[9] = Primary qHTS for inhibitors of nuclear receptor binding SET domain protein 2 (NSD2) in an isogenic RCH-ACV NSD2 p.E1099K mutant (9B) (AID 1645876); note: nearly all actives have a fitted effect of over 70% in size; note: potency is the fitted concentration of half-maximal effect
[10] = Primary qHTS for inhibitors of nuclear receptor binding SET domain protein 2 (NSD2) in an RCH-ACV wild type WT cells (2C) (AID 1645877); note: nearly all actives have a fitted effect of over 70% in size; note: potency is the fitted concentration of half-maximal effect
[11] = molecular target: Cytochrome P450 2D6 (Homo sapiens) (UniProt P10635); test: Cytochrome P450 family 2 subfamily D member 6 (CYP2D6) small molecule antagonists: luciferase biochemical (cell-free) qHTS assay (AID 1645840; active = well fitted curve in the direction sought with a large enough effect in the repeat runs; an effect the other way counts as inactive or inconclusive; note: series mostly up to about 57 µM; nearly all actives have a fitted effect of over 55% in size)
Outline: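 P450-Glo luminescent screen: recombinant CYP2D6 enzyme–proluciferin substrate mix preincubated with compound 10 min at room temperature, then NADPH regeneration added for 1 h at room temperature. Detection reagent added for 20 min; luciferin light read as relative luminescence units.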

[12] = Validation qHTS assay for inhibitors of Activation Induced Cytidine Deaminase (AID): UDG Counterscreen signal (AID 1347427); note: potency is the fitted concentration of half-maximal effect
Outline: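 Counterscreen read of UDG activity (2 U/mL, 4/3x) in the FRET deamination format with AID (1 uM, 4/3x), DJC20/DJC23 substrates (250 nM, 4x), 4 h at room temperature. NaOH stop, fluorescence at 560 ex/665 em.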

[13] = Counterscreen qHTS for small molecule stabilizers of the endoplasmic reticulum resident proteome: GLuc-NoTag assay (AID 1508627);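 note: SH-SY5Y cells given compound then 100 nM thapsigargin to empty ER calcium; series mostly up to about 76 µM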
Outline: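 SH-SY5Y cells stably expressing constitutively secreted GLuc (no SERCaMP tag) were pre-incubated 5 h, treated with compound for 19 h, then 100 nM thapsigargin for 4 h at 37C; medium GLuc read by coelenterazine luminescence.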

[14] = Confirmatory qHTS for small molecule stabilizers of the endoplasmic reticulum resident proteome: Secreted ER Calcium Modulated Protein (SERCaMP) assay (AID 1508628); note: nearly all actives have a fitted effect of over 40% in size; note: potency is the fitted concentration of half-maximal effect
Outline: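 SH-SY5Y cells stably expressing GLuc-SERCaMP, treated 16 h with compound (primary 1.53, 7.67, 38.3 uM; confirmation 11 concentrations, up to 76.6 uM), then 100 nM thapsigargin for 4 h. Secreted Gaussia luciferase in medium read by coelenterazine luminescence.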

[15] = molecular target: Calcium and integrin-binding protein 1 (Homo sapiens) (UniProt Q99828); test: Confirmatory qHTS for Identification of Calcium Integrin Binding Protein 1 (CIB1) Competitor (AID 1508617); conditions: CIB1 binding competition assay, biochemical qHTS; note: potency is the fitted concentration of half-maximal effect; nearly all actives have a fitted effect of over 65% in size
Outline: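 Compounds at up to 114 uM final met 1 uM GST-tagged CIB1 for 15 min at room temperature (HEPES pH 7.4, 5 mM CaCl2). FITC-labelled alphaIIb peptide, 100 nM, added; polarization read after 15 min more.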

[16] = molecular target: Cytochrome P450 3A4 (Homo sapiens) (UniProt P08684); test: Cytochrome P450 family 3 subfamily A member 4 (CYP3A4) small molecule antagonists: luciferase qHTS assay (AID 1645841; active = well fitted curve in the direction sought with a large enough effect in the repeat runs; an effect the other way counts as inactive or inconclusive; note: nearly all actives have a fitted effect of over 45% in size)
Outline: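 P450-Glo CYP3A4 enzyme with proluciferin substrate was preincubated with DMSO-dissolved compounds for 10 min at room temperature. NADPH regeneration solution started a 1 h reaction. Detection reagent stopped it, and luminescence was read after 20 min.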

Sequence of Papain (Carica papaya) (P00784 whole entry, looked up, the tested form may be a part): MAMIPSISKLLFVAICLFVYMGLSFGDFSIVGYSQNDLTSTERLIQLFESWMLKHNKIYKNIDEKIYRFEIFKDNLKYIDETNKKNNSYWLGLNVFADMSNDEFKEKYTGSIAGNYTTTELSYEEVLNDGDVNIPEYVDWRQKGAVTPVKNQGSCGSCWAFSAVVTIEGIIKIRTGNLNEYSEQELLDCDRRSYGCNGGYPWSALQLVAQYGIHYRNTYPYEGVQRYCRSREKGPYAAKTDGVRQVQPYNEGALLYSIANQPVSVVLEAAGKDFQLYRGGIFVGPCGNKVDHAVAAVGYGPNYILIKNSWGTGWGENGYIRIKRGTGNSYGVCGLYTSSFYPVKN
Sequence of Cytochrome P450 2C9 (Homo sapiens) (P11712 whole entry, looked up): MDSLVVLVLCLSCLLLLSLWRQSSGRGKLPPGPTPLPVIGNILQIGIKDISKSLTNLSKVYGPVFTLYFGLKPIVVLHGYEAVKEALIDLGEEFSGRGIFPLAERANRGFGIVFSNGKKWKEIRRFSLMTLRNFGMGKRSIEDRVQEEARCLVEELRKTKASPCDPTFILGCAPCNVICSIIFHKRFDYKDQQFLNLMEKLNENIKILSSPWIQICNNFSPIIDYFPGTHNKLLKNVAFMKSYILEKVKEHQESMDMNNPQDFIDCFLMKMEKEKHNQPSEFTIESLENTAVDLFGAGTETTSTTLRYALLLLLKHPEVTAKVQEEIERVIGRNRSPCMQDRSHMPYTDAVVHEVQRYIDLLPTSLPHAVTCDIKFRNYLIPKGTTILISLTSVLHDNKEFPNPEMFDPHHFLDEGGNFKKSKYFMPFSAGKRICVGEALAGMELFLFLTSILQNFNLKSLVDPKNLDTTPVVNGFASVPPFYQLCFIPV
Sequence of Single-stranded DNA cytosine deaminase (Homo sapiens) (Q9GZX7 whole entry, looked up): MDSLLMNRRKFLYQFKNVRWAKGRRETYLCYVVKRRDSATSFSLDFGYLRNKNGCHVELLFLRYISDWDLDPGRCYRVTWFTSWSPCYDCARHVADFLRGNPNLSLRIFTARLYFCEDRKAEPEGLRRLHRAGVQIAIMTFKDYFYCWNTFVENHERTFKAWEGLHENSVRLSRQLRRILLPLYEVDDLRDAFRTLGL
Sequence of Calcium and integrin-binding protein 1 (Homo sapiens) (Q99828 whole entry, looked up): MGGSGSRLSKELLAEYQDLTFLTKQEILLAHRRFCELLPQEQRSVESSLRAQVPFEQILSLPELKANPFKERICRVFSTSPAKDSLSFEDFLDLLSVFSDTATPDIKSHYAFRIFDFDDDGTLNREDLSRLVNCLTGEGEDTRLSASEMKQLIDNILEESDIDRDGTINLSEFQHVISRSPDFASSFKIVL
Sequence of Cytochrome P450 2D6 (Homo sapiens) (P10635 whole entry, looked up): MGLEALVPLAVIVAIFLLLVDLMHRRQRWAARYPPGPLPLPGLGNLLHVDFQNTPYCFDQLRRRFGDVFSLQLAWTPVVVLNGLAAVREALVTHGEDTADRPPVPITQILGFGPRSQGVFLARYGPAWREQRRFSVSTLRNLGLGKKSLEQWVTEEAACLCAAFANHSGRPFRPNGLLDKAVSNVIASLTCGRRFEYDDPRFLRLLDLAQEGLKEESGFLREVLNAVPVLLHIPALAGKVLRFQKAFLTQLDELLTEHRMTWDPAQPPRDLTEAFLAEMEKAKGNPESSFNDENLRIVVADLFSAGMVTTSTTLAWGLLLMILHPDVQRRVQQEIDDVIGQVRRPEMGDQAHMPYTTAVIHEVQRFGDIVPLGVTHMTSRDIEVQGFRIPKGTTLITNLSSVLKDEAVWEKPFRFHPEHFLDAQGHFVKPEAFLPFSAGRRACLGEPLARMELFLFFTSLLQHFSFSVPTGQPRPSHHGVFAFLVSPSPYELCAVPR
Sequence of Cytochrome P450 3A4 (Homo sapiens) (P08684 whole entry, looked up): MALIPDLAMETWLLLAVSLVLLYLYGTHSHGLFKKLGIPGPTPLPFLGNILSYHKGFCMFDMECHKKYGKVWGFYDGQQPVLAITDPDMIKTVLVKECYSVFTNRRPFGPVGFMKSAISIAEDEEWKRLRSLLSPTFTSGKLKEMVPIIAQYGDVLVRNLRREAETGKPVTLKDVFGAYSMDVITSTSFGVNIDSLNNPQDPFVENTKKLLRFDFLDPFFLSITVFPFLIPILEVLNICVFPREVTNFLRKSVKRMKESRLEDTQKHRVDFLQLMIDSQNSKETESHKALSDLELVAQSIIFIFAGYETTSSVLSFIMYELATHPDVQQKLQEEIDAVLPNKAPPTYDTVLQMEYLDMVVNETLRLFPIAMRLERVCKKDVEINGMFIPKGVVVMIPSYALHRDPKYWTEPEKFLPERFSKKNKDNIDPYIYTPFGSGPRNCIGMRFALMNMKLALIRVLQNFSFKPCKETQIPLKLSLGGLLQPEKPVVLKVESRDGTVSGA

Row | SMILES | Potency [1] | Potency [2] | Potency [3] | Potency [4] | Potency [5] | Potency [6] | Potency [7] | Potency [8] | Potency [9] | Potency [10] | Potency [11] | Potency [12] | Potency [13] | Potency [14] | Potency [15] | outcome [16]
1 | O=c1c(-c2ccc(O)cc2)coc2cc(O)cc(O)c12 | inactive | inactive | inactive | inactive | inactive | inactive | inactive | inactive | 11.9 µM (active) and 13.5 µM (active) | 11.9 µM (active) and 10.8 µM (active) | – | – | – | – | – | –
2 | NCCCCCC(=O)O | inactive | inactive | inactive | inactive | inactive and 33.5 µM (active) | inactive | inactive | inactive | inactive | inactive | inactive | – | – | – | – | –
3 | Cn1c(=O)c2c(ncn2C)n(C)c1=O | inactive | inactive | – | – | – | inactive | inactive | inactive | inactive | inactive | – | inactive | inactive | inactive | – | –
4 | NC(=O)OCC(COC(N)=O)c1ccccc1 | inactive | inactive | inactive | inactive | – | inactive | inactive | inactive | inactive | inactive | – | – | – | – | – | –
5 | CN(C)CCOC(c1ccccc1)c1ccccc1 | inactive | inactive | inactive | inactive | inactive | inactive | – | inactive | inactive | inactive | – | – | – | – | – | –
6 | COc1cc2nc(N(C)CCCNC(=O)C3CCCO3)nc(N)c2cc1OC (configuration not stated) | inactive | inactive | inactive | inactive | inactive | – | inactive | 22.4 µM (active) | inactive | inactive | – | – | – | – | – | –
7 | CCc1cccc2c3c([nH]c12)C(CC)(CC(=O)O)OCC3 (configuration not stated) | inactive | inactive | inactive | inactive | inactive | inactive | 18.2 µM (active) | inactive | inactive | inactive | – | – | – | – | – | –
8 | O=C1c2c(O)ccc(O)c2C(=O)c2c(NCCNCCO)ccc(NCCNCCO)c21 | 10 µM (active) | – | 20 µM (active) | 30.4 µM (active) and 25.1 µM (active) | inactive | inactive | – | inactive | 186 nM (active) | 132 nM (active) | – | 31.6 µM (active) | – | – | 22.4 µM (active) and 20 µM (active) | –
9 | O=C(c1ccc(OCCN2CCCCC2)cc1)c1c(-c2ccc(O)cc2)sc2cc(O)ccc12 | inactive | inactive | inactive | inactive | – | – | – | inactive | 21.1 µM (active) and 23.5 µM (active) and 20.6 µM (active) | 13.3 µM (active) and 18.6 µM (active) and 18.4 µM (active) | – | – | inactive | inactive | – | –
10 | CN1CCN2c3ccccc3Cc3ccccc3C2C1 (configuration not stated) | inactive | inactive | inactive | inactive | inactive | inactive | inactive | inactive | – | – | – | – | – | – | – | –
11 | CCN1CCCC1CNC(=O)c1cc(S(=O)(=O)CC)c(N)cc1OC (configuration not stated) | inactive | inactive | inactive | inactive | inactive | inactive | inactive | inactive | inactive | inactive | – | – | – | – | – | inactive
12 | CC(C)C(=O)Nc1ccc([N+](=O)[O-])c(C(F)(F)F)c1 | inactive | inactive | inactive | inactive | inactive | inactive | – | inactive | – | – | – | – | – | – | – | –
13 | CN(C)CCCN1c2ccccc2CCc2ccc(Cl)cc21 | inactive | inactive | – | – | inactive | – | inactive | inactive | – | 16.8 µM (active) and 18.6 µM (active) | – | inactive | – | inactive | – | –
14 | CC(CCc1ccc(O)cc1)NCCc1ccc(O)c(O)c1 (configuration not stated) | inactive | inactive | inactive | inactive | – | – | inactive | inactive | – | – | – | – | – | 31.6 µM (active) and 39.8 µM (active) and 50.1 µM (active) | – | –
15 | C[C@](N)(Cc1ccc(O)c(O)c1)C(=O)O | inactive | inactive | inactive | inactive | – | inactive | inactive | inactive | inactive | inactive | – | – | – | – | – | –

Reference: PubChem BioAssay (NCATS)
